# Compound activity as filed in PubChem.
# Hits are enriched below; roughly 2.1% of the tested compounds scored in any of these assays.
# Casp6 inh: inhibitors of human caspase-6. actives 0.53% (n = 350,000). purified caspase-6, Z-VEID-R110 cleavage fluorescence. AID 686996. inhibition, % at 12.5 µM. P55212;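 active = mean inhibition across replicates at least about 35%, with every replicate also reaching that limit, limit read from the data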;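 also: 0% = median of neutral control wells and 100% = no fluorescence left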
# Target sequence (P55212 24-179 limits assumed): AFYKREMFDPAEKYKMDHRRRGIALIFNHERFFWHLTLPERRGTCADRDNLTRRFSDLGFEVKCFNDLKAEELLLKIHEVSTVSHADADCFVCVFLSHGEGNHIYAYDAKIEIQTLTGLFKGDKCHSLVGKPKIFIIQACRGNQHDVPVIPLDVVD
# Target sequence (P55212 194-293 limits assumed): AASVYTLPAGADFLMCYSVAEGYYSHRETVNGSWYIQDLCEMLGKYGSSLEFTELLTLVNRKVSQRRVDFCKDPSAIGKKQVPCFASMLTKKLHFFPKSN
# PfHsp90 set2: inhibits growth of yeast expressing Plasmodium falciparum Hsp90; AID 504621; inhibition, % at 9.4 µM; S. cerevisiae expressing PfHsp90, BacTiter-Glo ATP, 48 h; yeast lacking PDR1 and PDR3 efflux regulators; actives 0.32% (n = 310,000);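 active = every replicate shows inhibition above about 80%, whatever the replicate mean, limit read from the data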;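 also: 0% = DMSO neutral controls and 100% = 20 µM radicicol positive controls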
# SIRT5 block: inhibitors of human sirtuin-5 desuccinylase. AID 652115. Purified SirT5, succinyl-peptide AMC, trypsin-coupled fluorescence. inhibition, % at 15 µM. Q9NXA8. actives 1.1% (n = 330,000); in the data active = inhibition above about 15%
# Target sequence (Q9NXA8 whole entry, looked up): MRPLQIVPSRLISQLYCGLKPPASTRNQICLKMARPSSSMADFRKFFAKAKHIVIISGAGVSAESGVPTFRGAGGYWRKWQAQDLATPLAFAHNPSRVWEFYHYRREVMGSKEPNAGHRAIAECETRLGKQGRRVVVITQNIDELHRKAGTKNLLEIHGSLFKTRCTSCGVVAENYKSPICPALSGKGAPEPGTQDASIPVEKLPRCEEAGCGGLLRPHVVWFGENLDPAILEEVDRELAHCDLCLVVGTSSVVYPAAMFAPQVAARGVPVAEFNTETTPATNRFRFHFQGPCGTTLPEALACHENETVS
# ARNT TACC3 PPI: disruptors of human ARNT/TACC3 interaction; actives 0.66% (n = 390,000); AlphaScreen His-ARNT PAS-B/GST-TACC3 binding, luminescence; TACC3 fragment carries E629A point mutation; Q9Y6A5; inhibition, % at 9.99 µM;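 active = mean inhibition of replicates at least 50% and at least half of replicates each reaching 50%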;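 also: 0% = complete ARNT plus TACC3 wells and 100% = ARNT alone without TACC3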
# NSD2 HMT inh: NSD2 (human) methyltransferase inhibition; NSD2 peptide methylation, AlphaScreen, 120 min; AID 743445; O96028; inhibition, % at 12.5 µM; actives 0.54% (n = 310,000); in the data active = inhibition above about 50%
# * marks the source's active call; other numbers are inactive results; . = not tested or not shown; ! = not confirmed by another sample.
SMILES,Casp6 inh,PfHsp90 set2,SIRT5 block,ARNT TACC3 PPI,NSD2 HMT inh
Cc1ccc(C(=O)c2ccc([N+](=O)[O-])cc2)cc1,.,5.6,.,-2.9,25.3
O=C(C=P(c1ccccc1)(c1ccccc1)c1ccccc1)c1ccccc1-c1ccccc1C(=O)C=P(c1ccccc1)(c1ccccc1)c1ccccc1,5.0,145.4*,-4.0,16.1,.
C[C@H](CO)N1C[C@H](C)[C@H](CN(C)C(=O)Nc2ccc(C(F)(F)F)cc2)Oc2ccc(NC(=O)Cn3cnnn3)cc2C1=O,-0.1,.,.,-5.4,.
C[C@@H]1CN([C@@H](C)CO)C(=O)c2cc(C#C[C@@H](C)O)cnc2O[C@H]1CN(C)C(=O)Nc1ccc(C(F)(F)F)cc1,-0.6,.,-1.3,2.3,.
COC(=O)[C@@H](Cc1c[nH]c2ccccc12)NCc1ccc(B(O)O)cc1,2.9,2.3,0.4,-1.3,.
O=C(Nc1ccccc1)N1CC(=O)N2[C@H](CO)[C@@H](c3ccc(C#CC4CCCCC4)cc3)[C@@H]2C1,0.9,.,16.1*,.,.
Cc1nc(S/C(=C\c2ccc(OCc3ccccc3Cl)cc2)C(=O)O)n[nH]1,.,-33.9,.,-5.0,-4.7
CN(Cc1ccco1)C(=O)CSc1nn2c(=O)c(C(C)(C)C)nnc2s1,43.2*,10.1,3.5,2.1,19.5
COc1ccc2c3c([nH]c2c1)[C@H](CO)N(C(=O)Nc1ccccc1F)CC31CN(C(C)=O)C1,2.9,.,-2.7,.,.
COc1ccc(/C=C2\SC(=S)NC2=O)cc1OS(=O)(=O)c1ccc(NC(C)=O)cc1,40.1*,-7.8,-0.2,-19.0,17.4
COCCCNc1nc2cc(OC)c(OC)cc2c2nc(-c3ccccc3)nn12,-2.2,-10.0,20.7*,-20.8,-1.0
Cc1cc(C(=O)N/N=C/c2cc(Cl)cc([N+](=O)[O-])c2O)c2ccccc2n1,11.4,-5.0,-3.7,75.8*,8.4
CCCCCCCCN1C(=O)[C@H](CC(=O)NCCC(C)C)C[C@@]2(C(=O)OCC)CCCC=C12,-4.6,.,20.9*,.,.
C[C@H](O)C#Cc1ccc2c(c1)O[C@@H](CN(C)C(=O)C1CCC1)[C@H](C)CN([C@@H](C)CO)S2(=O)=O,-0.4,.,-0.6,7.4,.
C/C=C/c1ccc2c(c1)O[C@H](CN(C)C(=O)NC1CCCC1)[C@H](C)CN([C@H](C)CO)S2(=O)=O,1.9,.,15.8*!,-3.3,.
C(=N\Nc1nc2ccccc2[nH]1)/c1cccc2cccnc12,-1.0,10.1,1.1,60.7*,3.7
CCCNC(=S)N1CCC(NC(=O)c2ccc(C)cc2)CC1,-4.3,17.6,24.7*,-1.1,-2.6
Cc1ccc(S(=O)(=O)N2CCOCC2)cc1NC(=O)CSc1nccn1C,.,-0.1,.,0.0,-4.4
COc1ccc(OC)c(S(=O)(=O)NC(C)CCc2ccccc2)c1 (stereo unspecified),-1.2,-16.8,-2.2,0.6,-0.9
CC1CCCN(CCCN2C(=O)C3C(C(=O)Nc4ccc(Cl)cc4)C4C=CC3(O4)C2C(=O)NC2CCCCC2)C1 (stereo unspecified),-9.3,1.4,-3.1,-1.5,21.2
O=C(C1CCCC1)N1C[C@@H]2N[C@H](C1)C2c1ccc(-c2ccccc2F)cc1 (stereo partly specified),2.3,.,25.2*!,.,.
CC(=O)NC(c1cc(Cl)c2cccnc2c1O)C1CC1 (stereo unspecified),4.9,-9.9,-2.0,68.7*,.
O=C(C[C@H]1C=C[C@@H](NC(=O)CC2CC2)[C@@H](CO)O1)NCc1ccc(-c2ccccc2)cc1,1.7,.,-6.0,.,.
C=CCN=c1scc(-c2ccc(F)cc2)n1/N=C/c1ccccn1,0.4,-41.8,-1.3,30.6,6.4
O=C(O)COc1ccc(/C=N/n2c(COc3ccccc3)nc3ccccc3c2=O)cc1,-3.0,15.0,-5.2,-5.2,-1.6
SMILES,Casp6 inh,PfHsp90 set2,SIRT5 block,ARNT TACC3 PPI,NSD2 HMT inh
O=C(O)/C(=C/c1ccco1)NC(=O)c1ccccc1,37.4*,-4.8,4.9,-1.2,5.2
CC1C(=O)Nc2ccccc2N1C(=O)c1ccc(O)cc1 (stereo unspecified),-3.1,5.2,-2.7,-5.4,-0.7
CC1CCN(C(=O)c2[nH]cnc2C(=O)NCc2ccccc2)CC1,-2.4,.,0.5,-3.0,.
C[C@H]1CN([C@@H](C)CO)C(=O)c2cccc(NS(=O)(=O)c3ccc(Cl)cc3)c2O[C@H]1CN(C)Cc1ccc(C(F)(F)F)cc1,1.3,.,5.1,-1.6,.
O=C(CC(C(=O)O)c1c[nH]c2ccccc12)c1ccccc1 (stereo unspecified),-3.7,-43.8,17.5*,-9.7,28.9
Cc1ccc2c(c1)c1c(n2CC(O)CNC(C)(C)C)CCCC1 (stereo unspecified),65.1*,8.1,.,27.8,.
Cc1cc([N+](=O)[O-])nn1CCCC(=O)NC(C)c1ccccc1 (stereo unspecified),0.3,6.0,38.3*,-2.3,-3.5
CCN(CC)S(=O)(=O)c1cccc(NC(=O)c2ccc(Br)cc2)c1,4.1,96.4*,-9.8,-4.7,2.6
CCN1/C(=C\c2ccc3cc(C)ccc3[n+]2CC)Sc2cc(C)c(C)cc21,-25.1,94.2*,2.6,12.1,53.7*
C[C@H]1CN([C@@H](C)CO)C(=O)c2cc(NC(=O)Nc3ccccc3)ccc2O[C@H]1CN(C)S(=O)(=O)c1ccc(Cl)cc1,-2.1,.,0.7,-0.7,.
